Reference: PubChem BioAssay AID720513 (Broad Institute, 2013)
Hit rate of the full screen: of about 2,100 compounds, about 480 (23%) were called active. Another 5% or so got no clear call; they are omitted.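 The calls were made as follows: active = fitted curve reaches 40% activation at or below the top valid concentration, in every replicate test; inconclusive = replicate tests disagree on the call; inactive = the rest, including activity in the opposite direction.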 Not all results are given here. Measured potencies and affinities stand elsewhere.

Test: PGC1a acetylation increase, cellular AlphaLISA – cell-based, cherry-picked samples, set 6, dose response (AID 720513);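 also: cells made to overexpress flag tagged PGC1a plus GCN5 acetyltransferase by viral infection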
Settings: U2OS PGC1a acetylation AlphaLISA, overnight, 0 = neutral, -100 = inhibitor control; series mostly up to 19.5 µM; activation (acetylation increase): at the top concentration

Activation (acetylation increase), inactive:
C[C@@H]1CN([C@@H](C)CO)C(=O)c2cc(NC(=O)c3ccncc3)ccc2O[C@@H](C)CCCCO[C@@H]1CN(C)Cc1ccncc1 7.05%, CC(=O)Cc1nsc(NC(=O)c2cccc(F)c2)n1 -7.15%, CCCN1CCN(S(=O)(=O)c2ccc3c(c2)CC(C)N3C(=O)C2CC2)CC1 (configuration not stated) 15.8%, c1ccc2c(-c3nn4nnnc4c4ccccc34)cccc2c1 38.8%, COCCCNC(=O)c1ccc(CSCc2ccc(C)cc2)o1 -6.72%, COc1ccc(-c2cnc3c(c2)C(=O)N([C@H](C)CO)C[C@@H](C)[C@@H](CN(C)C(=O)Nc2c(C)noc2C)O3)cc1 -25.8% [at 10 µM], C[C@@H]1CN([C@H](C)CO)C(=O)c2cc(NC(=O)Cc3cn(C)c4ccccc34)ccc2O[C@@H]1CN(C)C(=O)Nc1ccccc1 5.4%, COc1cccc(NC(=O)N(C)C[C@@H]2OCc3ccccc3-c3c(n(C)c4ccccc34)C(=O)N([C@@H](C)CO)C[C@H]2C)c1 -5.27% [at 21 µM], O=C(C[C@@H]1CC[C@@H]2[C@H](COC[C@@H](O)CN2S(=O)(=O)c2ccc(Cl)cc2)O1)N[C@@H]1CCN(Cc2ccccc2)C1 3.06%, CC(Nc1ccccc1)c1cc(Cl)ccc1O (configuration not stated) -12.3%, O=C(c1ccc(N2CCCC2=O)cc1)N1CCCCCC1 30.5%, CO[C@H]1CN(C)C(=O)c2ccc(NC(=O)C3CCOCC3)cc2OC[C@@H](C)N(C)C[C@@H]1C 1.83%, Cc1cc(F)cc(-c2cc(C(=O)NCc3ccccc3)[nH]n2)c1 17%, COc1cc(NC(=O)CCN2CCN(C)CC2)cc(OC)c1 -15%, CC(/C=C1\SC(=O)N(CCCC(=O)O)C1=O)=C\c1ccccc1 1.4%, O=C1/C(=C\c2ccco2)SC(=S)N1Cc1ccccc1 4.17%, CCOc1c(Br)cc(/C=C2/SC(=O)N(CC(=O)N3CCCC3)C2=O)cc1OC -12.5%, O=C(CCN1C(=O)/C(=C/c2ccccc2)SC1=S)NCCCN1CCOCC1 1.04%, O=S(=O)(NCCSc1ccc(Cl)cc1)c1ccc(F)cc1 -13.2%, Cc1ccc(-c2ccc3c(c2)O[C@@H](CN(C)C(=O)C2CCCCC2)[C@H](C)CN([C@H](C)CO)S3(=O)=O)cc1 -79.6%, COc1ccc(NC(=O)N[C@H]2CC[C@H](CCn3cc(-c4ccccc4F)nn3)O[C@@H]2CO)cc1 11.2%, O=C(O)c1cccn1Cc1ccccc1F 15.5%, Cc1c(CNCCc2ccc(Cl)cc2)c(C(=O)O)c(C)n1-c1ccccc1 -14.6%, C[C@@H]1CCCCO[C@H](CN(C)Cc2ccc(C(F)(F)F)cc2)[C@H](C)CN([C@H](C)CO)C(=O)c2cc(NC(=O)Cc3ccccc3)ccc2O1 -25.4%, CC(C)NC(=O)c1c(O)c2ccccc2[nH]c1=O 11%, COc1ccc(S(=O)(=O)N(C)C[C@@H]2Oc3ccc(NS(=O)(=O)c4cn(C)cn4)cc3C(=O)N([C@H](C)CO)C[C@@H]2C)cc1 -1.19%, Cc1cc(NS(=O)(=O)c2ccc(NC(=O)CCCOc3ccccc3)cc2)no1 17.9%, CCOc1ccc(S(=O)(=O)/N=C(/Nc2ccc(C(C)=O)cc2)c2ccccc2)cc1 35.1%, NC(=NC(=O)c1ccccc1)N1CCOCC1 29%, Cc1ccccc1Nc1ncnc2c1cnn2-c1ccccc1 -4.46%, O=C(c1ccc(F)cc1)N(C(=O)c1ccc(F)cc1)c1ncccn1 -7.59%, O=S(=O)(c1ccc(Br)cc1)n1ccc2ccccc21 17.3%, COC(=O)Nc1ccc(S(=O)(=O)N(CCO)CC(F)(F)C(F)F)cc1 -6.68%, COC(=O)c1ccc(Cl)c(NC(C)=O)c1 14.3%, Cc1cc(C(=O)OCC(=O)N(C)c2ccccc2)ccc1[N+](=O)[O-] 10.2%, CCOc1cc(CNC2CCCC2)cc(Cl)c1OCc1ccc(F)cc1 -105%, O=C(C[C@@H]1CC[C@@H](NS(=O)(=O)c2ccc(F)cc2)[C@H](CO)O1)N1CCN(c2ccccc2)CC1 26.8%, O=C(C[C@H]1CC[C@@H](NS(=O)(=O)c2ccc(F)cc2)[C@H](CO)O1)N1CCN(c2ccccc2)CC1 24.9% [at 21 µM], C=CC[C@@H](CC(=O)N[C@@H](CO)Cc1ccccc1)C(=O)N[C@@H](COC(=O)[C@@H](CC=C)CC(=O)OC(C)(C)C)Cc1c[nH]c2ccccc12 22.7%, COc1ccc(NC(=O)Nc2ccc3c(c2)CC(=O)N([C@H](C)CO)C[C@H](C)[C@@H](CN(C)CC2CCCCC2)O3)cc1 19.9%, CNC(=O)COC(=O)c1cc(-c2ccco2)nc2ccccc12 21.4% [at 10 µM], Cc1nc(SCC(=O)OCc2ccccc2)c(C#N)c(-c2ccccc2)c1C(=O)Nc1ccccc1 10.7%, COCC(=O)N1CC(=O)N2[C@@H](CO)[C@H](c3ccc(-c4ccncc4)cc3)[C@@H]2C1 -19.7%, O=C(Nc1cccc(OC(F)(F)F)c1)c1ccc(-c2cccnc2)c2ccoc12 14.6%, O=C(NCc1cccc(Cl)c1)c1ccc(-n2ccnc2)c2ccoc12 -31.3%, CC(Oc1ccc2c3c(c(=O)oc2c1)CCC3)C(=O)N[C@@H](Cc1ccccc1)C(=O)O (some centres not stated) 2.57%, Nc1ncnc(NCc2ccc(F)cc2)c1[N+](=O)[O-] -6.18%, COc1cccc(-c2ccc(C3[C@@H]4CN(C(=O)C5CC5)C[C@H]3N4)cc2)c1 (some centres not stated) -20.8%, O=S(=O)(c1ccc(-c2ccccc2)cc1)N1C[C@@H]2N[C@H](C1)[C@@H]2c1ccc(-c2cccnc2)cc1 -89.6%, COc1cccc(S(=O)(=O)N2C[C@@H]3N[C@H](C2)C3c2ccc(-c3ccccc3C)cc2)c1 (some centres not stated) -19%, N#Cc1ccc(-c2ccc([C@@H]3[C@@H]4CN(S(=O)(=O)c5ccc(-c6ccccc6)cc5)C[C@H]3N4)cc2)cc1 -96.9% [at 21 µM], O=C(C1CCCCC1)N1C[C@@H]2N[C@H](C1)C2c1ccc(-c2cccc(F)c2)cc1 (some centres not stated) 12.9%, N#Cc1cccc(-c2ccc([C@@H]3[C@@H]4CN(S(=O)(=O)c5ccc(-c6ccccc6)cc5)C[C@H]3N4)cc2)c1 -102%, COc1ccccc1-c1ccc([C@@H]2[C@@H]3CN(S(=O)(=O)c4ccc(-c5ccccc5)cc4)C[C@H]2N3)cc1 -95.8%, C[C@@H]1CN([C@H](C)CO)C(=O)c2cc(/C=C/c3ccccc3)cnc2O[C@@H]1CN(C)Cc1cccnc1 3.6% [at 21 µM], COc1cc(CNCCN2CCOCC2)ccc1OCc1ccc(Cl)cc1Cl -59.2%, C[C@@H]1CN([C@H](C)CO)C(=O)c2cc(C#Cc3ccccc3)cnc2O[C@@H]1CN(C)C(=O)c1ccccn1 -6.46%, O=C(CN1C(=O)C2CC=CCC2C1=O)Nc1nccs1 (configuration not stated) -9.37%, CN(C)CCCNC(=O)CC1C[C@H](C(=O)N2CCCCC2)[C@@]2(CCc3ccccc3)c3[nH]c4ccccc4c3CCN2C1=O (some centres not stated) -11.9%, COc1ccc(-n2c(C)c([N+](=O)[O-])c3ccc(O)c(CN(C)C)c32)cc1 -13%, COc1cc(O)c(C(CC(=O)N2CCOCC2)c2ccc(N(C)C)cc2)c(OC)c1 (configuration not stated) 4.72%, CNC[C@H]1Oc2ccc(NC(=O)CCN3CCOCC3)cc2C(=O)N([C@H](C)CO)C[C@H]1C -13.7% [at 21 µM], C=CCN(c1ccc(C(=O)Nc2ccc3c(c2)OCO3)cc1)S(C)(=O)=O 28.3%, Cc1cccc(S(=O)(=O)N2C[C@@H]3N[C@H](C2)C3c2ccc(-c3ccccc3C)cc2)c1 (some centres not stated) -95.3%, N#Cc1ccc(-c2ccc(C3[C@@H]4CN(S(=O)(=O)c5ccc(F)cc5)C[C@H]3N4)cc2)cc1 (some centres not stated) -93.4%, CCCSc1nnc(Sc2nnnn2-c2ccccc2)s1 -36.7%, COc1ccc(CCN2C(=O)CC(C(C)c3ccccc3)C2=O)cc1OC (configuration not stated) 8.2%, COc1ccc(CCN2C(=O)c3[nH]nc(-c4ccccc4O)c3C2c2ccccc2)cc1OC (configuration not stated) 9.8%, CCCCN(C)Cc1c(C)[nH]c2ccccc2c1=O 10.8%, COc1ccccc1-c1ccc([C@@H]2[C@@H](CO)N(C(C)=O)C23CN(C(C)=O)C3)cc1 -6.94%, CC1(Cc2ccc(Cl)cc2)C(=O)Nc2ccc(-c3cccnc3)cc21 (configuration not stated) -18.9%, CO[C@H]1CN(C)C(=O)c2cc(NC(=O)Nc3ccc(Cl)cc3)ccc2OC[C@H](C)NC[C@@H]1C 20.2%, CO[C@H]1CN(C)C(=O)c2ccc(NC(=O)c3ccc(-c4ccccc4)cc3)cc2OC[C@H](C)NC[C@@H]1C 5.16% [at 21 µM], CC1CCCN(Cc2c(O)ccc3c4c(c(=O)oc23)CCCC4)C1 (configuration not stated) 50.2%, CCc1oc2c(C)c(O)ccc2c(=O)c1-c1ccc2ccccc2n1 12%, N#Cc1ccc(Cn2c(=O)c(C#N)c3n(c2=O)CCC3)cc1 -13.7%, CC(C)Cn1cnc2c(N)nc3ccccc3c21 16.5%, Cc1cc(C)n(-c2ccc(Cl)c(C(=O)OCC(N)=O)n2)n1 -15%, Cc1ccc(C)c(NC(=O)c2nnn(Cc3ccccc3)c2N)c1 -13.6%, Cc1ccccc1NC(=O)Nc1ccccc1Br -20.9%, CC(C)(C)c1ccc(CCC2OCC(C[N+]3(C)CCOCC3)O2)cc1 (configuration not stated) 5.53%, Clc1ccccc1CN1CCSCC1 6.01%, COc1ccc(-c2cc(N)n(S(=O)(=O)c3c(F)c(F)c(F)c(F)c3F)n2)cc1OC -103%, O=C(CCSc1nnc(-c2ccc(O)cc2)o1)N1CCOCC1 12.8%, NNS(=O)(=O)c1ccc(Cc2ncc(C(F)(F)F)cc2Cl)s1 33.5%, O=S(=O)(c1ccccc1)c1ncc(C(F)(F)F)cc1Cl -79%, CC(=O)N(c1cccc(C)c1)S(=O)(=O)c1ccc(Cl)cc1 30.1%, CC(C)NC(=O)N(C)C[C@H]1OCc2cnnn2CCCC(=O)N([C@@H](C)CO)C[C@H]1C 7.69%, Oc1ccc(/C=N/Nc2nc(-c3ccc(Cl)cc3)cc(C(F)(F)F)n2)cc1 -17.5%, O=C(Cc1ccc(-n2cccc2)cc1)NCc1cccs1 -20.2%, CCOc1ccc(N(C(=O)Nc2ccccc2)C2=NCCC2)cc1 24.3%, CCOc1ccc(NS(=O)(=O)c2ccc3c(c2)oc(=O)n3C)cc1 -6.91%, O=C(CCC1CCCCC1)NCc1cccs1 -11.8%, COc1cccc(OC)c1NC(=O)C1CCCN1C(=O)NCc1ccccc1 (configuration not stated) 2.12%, COc1ccc(Cl)cc1NC(=O)CN1CCC(n2nnc3cc(C)ccc32)CC1 12.8%, O=C(OCc1ccccc1)N1CCC2CC1c1cc(-c3ccc(F)cc3)ccc12 (configuration not stated) 1.69%, Cn1cccc1C(=O)OCC(=O)Nc1ccc2c(c1)CCC2 10.5%
